{
  "source": "the supplement of paper PMC8728848",
  "assay_in_all_cases": "glycan array binding signal (z-score within array); higher = stronger binding",
  "conditions_in_all_cases": "glycan notation: IUPAC condensed, linker removed",
  "key": {"[1]": {"target": "GalNAc(a1-3)GalNAc(b1-3)Gal(a1-4)Gal(b1-4)Glc", "outline": "(§1)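 Arrays were curated from the Consortium for Functional Glycomics database, 3228 in total, and kept only where the protein sequence was available. Binding is expressed as a within-array Z-score. This score was averaged across arrays of the same protein sequence at different concentrations or buffers and across linkers, and negative values can be read as non-binding.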"}, "[2]": {"target": "GalNAc(b1-4)GlcNAc6S", "outline": "as §1"}, "[3]": {"target": "GlcNAc(a1-4)Gal(b1-4)GalNAc", "outline": "as §1"}, "[4]": {"target": "GlcNAc(a1-4)Gal(b1-4)GlcNAc(b1-3)Gal(b1-4)[Fuc(a1-3)]GlcNAc(b1-3)Gal(b1-4)[Fuc(a1-3)]GlcNAc", "outline": "as §1"}, "[5]": {"target": "GlcNAc(b1-2)[GlcNAc(b1-4)]Man(a1-3)[GlcNAc(b1-4)][GlcNAc(b1-2)Man(a1-6)]Man(b1-4)GlcNAc(b1-4)GlcNAc", "outline": "as §1"}, "[6]": {"target": "GlcNAc(b1-3)Gal(b1-4)GlcNAc(b1-3)Gal(b1-4)GlcNAc(b1-3)Gal(b1-4)GlcNAc(b1-3)Gal(b1-4)GlcNAc(b1-2)[GlcNAc(b1-3)Gal(b1-4)GlcNAc(b1-3)Gal(b1-4)GlcNAc(b1-3)Gal(b1-4)GlcNAc(b1-3)Gal(b1-4)GlcNAc(b1-6)]Man(a1-6)[GlcNAc(b1-3)Gal(b1-4)GlcNAc(b1-3)Gal(b1-4)GlcNAc(b1-3)Gal(b1-4)GlcNAc(b1-3)Gal(b1-4)GlcNAc(b1-2)Man(a1-3)]Man(b1-4)GlcNAc(b1-4)[Fuc(a1-6)]GlcNAc", "outline": "as §1"}, "[7]": {"target": "GlcNAc(b1-3)Gal(b1-4)GlcNAc(b1-3)GalNAc", "outline": "as §1"}, "[8]": {"target": "GlcNAc(b1-3)GalNAc", "outline": "as §1"}, "[9]": {"target": "GlcNAc(b1-4)Gal(b1-4)GlcNAc", "outline": "as §1"}, "[10]": {"target": "Kdn(a2-3)Gal(b1-3)GlcNAc", "outline": "as §1"}, "[11]": {"target": "Man(a1-2)Man(a1-2)Man(a1-6)[Man(a1-3)]Man", "outline": "as §1"}, "[12]": {"target": "MurNAc(b1-4)GlcNAc", "outline": "as §1"}, "[13]": {"target": "Neu5Ac(a2-3)GalNAc", "outline": "as §1"}, "[14]": {"target": "Neu5Ac(a2-3)[GalNAc(b1-4)]Gal(b1-4)Glc", "outline": "as §1"}, "[15]": {"target": "Neu5Ac(a2-3)[GalNAc(b1-4)]Gal(b1-4)GlcNAc", "outline": "as §1"}, "[16]": {"target": "Neu5Ac(a2-6)Gal(b1-4)GlcNAc", "outline": "as §1"}, "[17]": {"target": "Neu5Ac(a2-6)Gal(b1-4)GlcNAc(b1-2)Man", "outline": "as §1"}, "[18]": {"target": "Neu5Ac(a2-6)Gal(b1-4)GlcNAc(b1-2)Man(a1-3)Man(b1-4)GlcNAc(b1-4)GlcNAc", "outline": "as §1"}, "[19]": {"target": "Neu5Ac(a2-6)Gal(b1-4)GlcNAc(b1-2)Man(a1-6)[Gal(b1-4)GlcNAc(b1-2)Man(a1-3)]Man(b1-4)GlcNAc(b1-4)GlcNAc", "outline": "as §1"}, "[20]": {"target": "Neu5Ac(a2-6)Gal(b1-4)GlcNAc6S", "outline": "as §1"}, "[21]": {"target": "Neu5Ac(a2-8)Neu5Ac(a2-3)[Gal(b1-3)GalNAc(b1-4)]Gal(b1-4)Glc", "outline": "as §1"}, "[22]": {"target": "Neu5Ac(a2-8)Neu5Ac(a2-8)Neu5Ac(a2-8)Neu5Ac(a2-3)[GalNAc(b1-4)]Gal(b1-4)Glc", "outline": "as §1"}},
  "note": "About 410 targets per protein were measured; listed, in parts, are those with the strongest signals and a random draw of the rest.",
  "data": [
    {"binder": "DBA (Dolichos biflorus) (protein) ANIQSFSFKNFNSPSFILQGDATVSSGKLQLTKVKENGFPLRFPSGRAFYSSPIQIYDKFTGAVASWATSFTVKISAPSKASFADGIAFALVPVGSEPRRNGGYLGVFDSDVYNNSAQTVAVEFDTLSNSGWDPSMKHIGIDVNSIKSIATVSWDLANGENAEILITYNAATSLLVVSLVHPSRRTSYILSERVDITNELPEYVGVGFSATTGLSEGYIETHDVLSWSFASRLPDDSTAEPLDLARYLVRNVL", "values": [
      {"measurement": "glycan array binding signal (z-score)", "setting": "[1]", "result": 13.4},
      {"measurement": "glycan array binding signal (z-score)", "setting": "[2]", "result": 1.8},
      {"measurement": "glycan array binding signal (z-score)", "setting": "[3]", "result": -0.085},
      {"measurement": "glycan array binding signal (z-score)", "setting": "[4]", "result": -0.007},
      {"measurement": "glycan array binding signal (z-score)", "setting": "[5]", "result": -0.133},
      {"measurement": "glycan array binding signal (z-score)", "setting": "[6]", "result": -0.1},
      {"measurement": "glycan array binding signal (z-score)", "setting": "[7]", "result": -0.139},
      {"measurement": "glycan array binding signal (z-score)", "setting": "[8]", "result": -0.101},
      {"measurement": "glycan array binding signal (z-score)", "setting": "[9]", "result": -0.16},
      {"measurement": "glycan array binding signal (z-score)", "setting": "[10]", "result": -0.169},
      {"measurement": "glycan array binding signal (z-score)", "setting": "[11]", "result": -0.081},
      {"measurement": "glycan array binding signal (z-score)", "setting": "[12]", "result": -0.119},
      {"measurement": "glycan array binding signal (z-score)", "setting": "[13]", "result": -0.165},
      {"measurement": "glycan array binding signal (z-score)", "setting": "[14]", "result": 4.19},
      {"measurement": "glycan array binding signal (z-score)", "setting": "[15]", "result": 3.09},
      {"measurement": "glycan array binding signal (z-score)", "setting": "[16]", "result": -0.103},
      {"measurement": "glycan array binding signal (z-score)", "setting": "[17]", "result": -0.127},
      {"measurement": "glycan array binding signal (z-score)", "setting": "[18]", "result": -0.098},
      {"measurement": "glycan array binding signal (z-score)", "setting": "[19]", "result": -0.144},
      {"measurement": "glycan array binding signal (z-score)", "setting": "[20]", "result": -0.118},
      {"measurement": "glycan array binding signal (z-score)", "setting": "[21]", "result": -0.124},
      {"measurement": "glycan array binding signal (z-score)", "setting": "[22]", "result": -0.104}
    ]}
  ]
}
